Most compounds without a hit are left out; they make up all but 1.5% or so of the library.
CRFR2-BP antag: antagonists of CRF-binding protein/CRF-R2 receptor complex; HEK293 CRF-R2/CRF-BP, CRF-induced calcium fluorescence; inhibition, % at 11.8 µM; actives 0.59% (n = 350,000); AID 588475;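 active = inhibition of the ligand-induced calcium signal above about 50% at the single tested concentration, limit read from the data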
RTF Ca sens act: increases calcium sensitivity of human cardiac regulated thin filaments; IANBD-labeled TnC RTF fluorescence at EC20 calcium; 0% EC20 calcium, 100% full calcium; activation, % at 7.2 µM; actives 0.24% (n = 340,000);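 active = activation above the mean over all tested compounds plus 3 SD, cut at about 30% in these data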;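 also: rise in fluorescence read as greater calcium sensitivity of cardiac thin filaments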
IDE act: activators of human insulin-degrading enzyme in cells; HEK cells, FAbeta-B cleavage, fluorescence polarization; 0% vehicle, 100% cell-free pure enzyme wells; activation, % at 5.96 µM; actives 0.073% (n = 340,000); AID 493087;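 active = activation above the mean of all tested compounds plus 3 SD, set per screening campaign, cut at about 17% in these data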
Target sequence (P14735 whole entry, looked up): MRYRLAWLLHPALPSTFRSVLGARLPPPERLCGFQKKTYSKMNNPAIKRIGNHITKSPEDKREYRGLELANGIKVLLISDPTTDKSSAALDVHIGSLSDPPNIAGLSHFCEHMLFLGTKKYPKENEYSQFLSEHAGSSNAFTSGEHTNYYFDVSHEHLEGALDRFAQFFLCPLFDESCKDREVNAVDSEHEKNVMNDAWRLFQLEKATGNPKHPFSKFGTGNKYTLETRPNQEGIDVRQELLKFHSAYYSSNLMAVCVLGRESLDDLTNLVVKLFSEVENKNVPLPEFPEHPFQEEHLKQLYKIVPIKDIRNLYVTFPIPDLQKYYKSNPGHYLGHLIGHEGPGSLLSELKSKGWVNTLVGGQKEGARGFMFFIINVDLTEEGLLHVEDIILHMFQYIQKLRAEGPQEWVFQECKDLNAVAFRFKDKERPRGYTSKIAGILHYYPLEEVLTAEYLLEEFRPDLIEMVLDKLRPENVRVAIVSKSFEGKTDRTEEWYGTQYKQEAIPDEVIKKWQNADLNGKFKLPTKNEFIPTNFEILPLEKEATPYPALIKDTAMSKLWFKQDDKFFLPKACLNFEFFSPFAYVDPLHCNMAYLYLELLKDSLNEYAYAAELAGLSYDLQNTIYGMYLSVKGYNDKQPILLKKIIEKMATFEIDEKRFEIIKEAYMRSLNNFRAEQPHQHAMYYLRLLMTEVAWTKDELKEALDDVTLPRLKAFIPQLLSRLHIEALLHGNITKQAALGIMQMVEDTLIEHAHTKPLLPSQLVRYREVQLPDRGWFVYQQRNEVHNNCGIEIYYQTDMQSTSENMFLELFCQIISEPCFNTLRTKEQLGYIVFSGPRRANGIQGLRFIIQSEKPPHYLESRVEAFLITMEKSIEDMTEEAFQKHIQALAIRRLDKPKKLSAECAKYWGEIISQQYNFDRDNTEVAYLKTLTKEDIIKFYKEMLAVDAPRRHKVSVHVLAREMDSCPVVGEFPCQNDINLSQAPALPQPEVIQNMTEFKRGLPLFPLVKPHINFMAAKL
IDE cell inh: inhibitors of human insulin-degrading enzyme in cells; HEK cells, FAbetaB cleavage, fluorescence polarization; inhibition, % at 5.59 µM; actives 0.41% (n = 320,000);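 active = percent inhibition above the average of all tested compounds plus 3 SD, set per screening campaign, cut at about 16% in these data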;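 also: IDE supplied by intact live HEK cells; FP after avidin binding of uncleaved biotin substrate so inhibition keeps polarization high; 0% = DMSO wells and 100% = 60 µM reference IDE inhibitor Ii1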
Cardiac RTF inh: cardiac RTF calcium desensitization | P19429+P45379 | IANBD-labeled cardiac RTF, Ca2+ fluorescence | inhibition, % at 7.15 µM | actives 0.12% (n = 340,000);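 active = inhibition above the mean inhibition of all tested compounds plus 3 SD, cut at about 17% in these data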;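 also: assay run at fixed EC70 calcium of 1.6 mM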
CRFR2-BP ag: agonists of human CRF-binding protein/CRF-R2 receptor complex. HEK293 CRF-R2/CRF-BP, calcium dye fluorescence (FLIPR); percent of saturating CRF peptide response. activation, % at 13.2 µM. actives 0.46% (n = 350,000). AID 588473;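 active = activation of at least 50%, plus an integration ratio under a set limit after plate pattern correction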;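 also: plate controls were neutral control wells without compound for no effect and CRF at EC100 for full effect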
Starred values were filed as active, the others as inactive; x = no result shown.

SMILES	CRFR2-BP antag	RTF Ca sens act	IDE act	IDE cell inh	Cardiac RTF inh	CRFR2-BP ag
Cc1ccc(CN2CC(C(=O)NCCCSc3ccccc3)CC2=O)cc1 (stereo unspecified)	56.0*	0.4	5.0	1.9	-5.6	0.6
O=P(O)(OCc1ccccc1)OCc1ccccc1	20.1	-2.4	2.8	-2.4	-6.0	-1.0
O=C(NCc1cccc(C(F)(F)F)c1)c1cccc2c1C(=O)c1ccc(N3CCC(Cc4ccccc4)CC3)cc1S2(=O)=O	-49.4	95.0*	-1.4	1.7	-193.5	66.8*
CC(=O)c1ccc(NC(=S)NC(=O)Cc2ccc(Cl)cc2)cc1	-58.8	-6.5	4.4	2.0	-3.2	75.5*
COc1ccc(/C=N/Nc2ccc([N+](=O)[O-])cc2S(=O)(=O)N2CCN(C)CC2)cc1	-51.6	3.6	5.2	-3.0	-3.5	56.0*
CCc1nn(CC(=O)N2CCN(c3ccc(F)cc3)CC2)c(=O)c2cc3occc3n12	-5.0	-5.0	0.4	2.3	-1.1	-0.3
COc1ccc(CCNC(=O)c2cccc3c2C(=O)N(C2CCCCC2)C3)cc1OC	74.2*	-0.1	4.3	2.6	-7.0	-1.9
COc1ccc(-c2cc(C)no2)cc1S(=O)(=O)N1CCN(C(=O)c2ccco2)CC1	75.4*	-4.0	2.1	-0.8	-2.7	-1.8
CCCc1cc(=O)[nH]c(SCC(=O)N(CCC#N)c2ccc3c(c2)OCCO3)n1	97.5*	-3.1	0.9	x	-1.6	-1.4
O=C(NCc1ccncc1)/C(=C/c1cccc([N+](=O)[O-])c1)NC(=O)c1ccccc1	0.6	4.7	0.2	1.4	-8.6	-0.6
CC(=O)c1cc(C#N)c(Oc2ccc(Cl)cc2Cl)nc1C	55.5*	3.6	2.8	0.6	-10.7	-5.8
COC(=O)C1=NN(C(=O)c2ccc(Cl)cc2)C(O)(c2ccccc2)C1 (stereo unspecified)	13.7	4.5	-7.9	-0.4	-2.2	72.3*
COc1ccccc1-n1cnnc1SCC(=O)NC1CCCCC1	-6.4	-2.2	6.3	-2.3	-6.2	-0.2
Cc1cc(/C=C(/C#N)c2nc3ccccc3[nH]2)c(C)n1-c1ccccc1C(=O)O	1.3	10.2	-6.5	11.4	-7.8	7.2
Nc1ccc2nc(-c3ccccc3)cnc2c1	-53.0	26.7	-3.0	-1.1	-37.4	66.2*
Cc1ccc(O)c(NC(=S)NC(=O)Cc2ccc(Cl)cc2)c1	-86.8	2.2	1.6	1.7	-5.2	178.7*
O=C(Nc1ccccc1)c1ccccc1NS(=O)(=O)c1ccc(Cl)s1	67.7*	-1.9	-2.4	0.6	3.9	29.0
Cc1ccc(NC(=O)C2CCN(c3ncnc4c3nc3n4CCCCC3)CC2)nc1	-6.0	-2.9	4.7	1.0	-4.2	0.1
COc1cccc(CNC(=O)c2cc(=O)[nH]c3ccc(S(=O)(=O)N4CCOCC4)cc23)c1	8.0	-3.7	0.7	7.0	-4.2	-0.8
CCc1nc(NCCC(C)C)c(C#N)c2c1CCCC2	58.6*	11.0	-0.7	1.1	2.8	4.3
CC(=O)Nc1ccc(Sc2ncccc2C(=O)Nc2ccc(F)cc2)cn1	-122.8	-5.1	-7.1	1.0	-1.3	156.1*
CCOC(=O)C1CCN(S(=O)(=O)c2cc(C(=O)OC)n(C)c2)CC1	1.8	4.6	-0.3	1.0	-7.3	3.5
O=C1C2C3CC(C2C(=O)N1c1cccc(Cl)c1)[C@H](O)C3O (stereo partly specified)	-12.4	-1.9	6.2	-1.3	1.8	1.1
Cc1ccc(C)c(NC(=O)c2ccccc2O)c1	25.0	-7.0	2.9	-0.6	-11.1	62.5*
CC1CCCCC1NC(=O)CCS(=O)(=O)c1cc2c(cc1Cl)NC(=O)CO2 (stereo unspecified)	-13.9	-4.5	4.3	-1.7	-2.0	-1.3
SMILES	CRFR2-BP antag	RTF Ca sens act	IDE act	IDE cell inh	Cardiac RTF inh	CRFR2-BP ag
O=C(Nc1ccccc1Cc1ccccc1)c1ccccc1NS(=O)(=O)c1ccc(Cl)s1	104.8*	-1.5	2.2	6.6	0.7	35.0
CC(=O)NC(Cc1ccc(C)cc1)C(=O)NC1CCN(C(=O)NCc2ccccc2)CC1 (stereo unspecified)	5.7	1.2	4.2	x	-6.1	0.1
CC(C)(C)n1nnnc1C(c1ccc(Cl)cc1)N(Cc1cccnc1)Cc1ccco1 (stereo unspecified)	59.0*	-2.1	-6.8	-4.7	10.7	7.9
Cc1onc(-c2ccccc2)c1C(=O)NC(=S)NNC(=O)c1ccccc1O	-138.2	-0.7	4.1	-7.8	-2.9	202.3*
CC1(C)CC(=O)C2=C(C1)Nc1ccccc1S2	6.4	3.7	4.1	8.2	-12.2	2.4
CCOC(=O)C1CCN(c2nc3cc(OC)ccc3cc2C#N)CC1	57.1*	-0.6	3.2	6.0	-6.2	-0.6
CC1(C)CC(=O)C2=C(C1)Nc1ccccc1NC2	-21.1	11.0	-2.2	7.2	-14.3	55.2*
COc1ccc(CCNC(=S)c2ccccc2)cc1OC	6.8	0.6	0.2	3.1	-7.5	0.1
CCCC(=O)Nc1c(C(=O)OCC)[nH]c2ccccc12	3.8	-1.5	4.7	1.1	-6.1	1.6
CCOc1cc(/C=N/NC(=O)CCn2nc(C)cc2C)ccc1O	-8.9	0.1	1.8	-2.1	-15.5	0.3
CCOC(=O)Cc1cc(=O)n2[nH]cc(-c3cccc(Br)c3)c2n1	21.0	-1.5	3.7	1.0	1.9	-0.6
Cc1nnsc1C(=O)N/N=C/c1ccccc1	-10.2	0.6	7.4	-4.0	-8.8	-0.4
CC1=CN2C(=N)/C(=C/c3ccc([N+](=O)[O-])o3)C(=O)N=C2S1	-112.3	25.6	-17.8	9.0	-27.8	56.3*
N#Cc1ccccc1S(=O)(=O)N1CCN(CC(O)CN2CCOCC2)CC1 (stereo unspecified)	-3.6	2.2	2.2	-0.6	-10.7	0.2
CCN1/C(=C2\SC(=S)N(Cc3ccccc3)C2=O)Sc2ccccc21	-67.3	17.9	-3.2	2.4	3.2	51.3*
O=c1c2cc(C(F)(F)F)ccc2sn1-c1ccccc1	44.7	x	x	x	x	60.8*
COc1cc(C=Nc2c(C)cc(C)cc2C)ccc1OC(C)=O	50.7*	2.8	1.4	-2.9	-13.2	-1.3
CSc1cccc(NC(=O)C(C)C)c1	51.4*	2.6	5.0	-2.6	2.9	-2.6
Cc1ccccc1CNC(=O)C(=O)NCCC1CCCCN1S(=O)(=O)c1ccccc1 (stereo unspecified)	13.4	2.2	-2.7	-0.1	12.0	1.0
O=C(/C=C/c1cc[n+](CC(=O)c2ccc3cccc4c3c2CC4)cc1)c1ccc2cccc3c2c1CC3	-8.7	-22.6	2.3	6.0	17.5*	5.1
COc1cccc(C2(c3cccc(OC)c3)CC2C(=O)Nc2ccccc2Cl)c1 (stereo unspecified)	76.6*	-5.5	-3.4	-5.0	-4.5	-1.0
COc1ccc(NS(=O)(=O)c2c(C)n(C)c(=O)n(C)c2=O)cc1OC	81.7*	1.8	7.1	0.3	-7.6	-0.4
O=S(=O)(CCc1ccccc1)CS(=O)(=O)CCc1ccccc1	-34.2	-4.5	-1.6	x	4.7	0.2
COc1ccc(OCCCC(=O)Nc2cccnc2)cc1	53.0*	0.1	6.3	-2.7	-0.8	-4.5

Assay outcomes as filed in PubChem BioAssay.
